{"source": "PubChem BioAssay AID1159580", "about": "(chemical genetic matrix, 2015)", "experiment": "chemical genetic growth profiling, strain panel (AID 1159580);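 note: tested at 20 µM; growth read once vehicle control cultures reached saturation at 30 °C; 1 = growth at the plate median or of vehicle wells; lower values mean less growth of the strain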", "details": "S. cerevisiae deletion strains, growth OD", "note": "The whole screen tested about 5,500 compounds, of which about 2,000 (36%) were called active. Roughly 18% stayed inconclusive and do not appear here. Some of the results follow. Values without a mark were called inactive. Cut-off read from the data, not from the text of the source: active = normalized growth mostly below about 0.91 (no sharp cut-off); inconclusive = no clear call, values can overlap the other calls; inactive = mostly above about 0.92."}
{"compound": "CN1CCC(=C2c3ccccc3CCc3sccc32)CC1", "values": [{"measurement": "normalized growth", "setting": "locus YAL021C, strain ccr4, active compounds read low", "value": 0.91}, {"measurement": "normalized growth", "setting": "locus YAL026C, strain drs2, active compounds read low", "value": 0.956}, {"measurement": "normalized growth", "setting": "locus YAL030W, strain snc1, active compounds read low", "value": 0.987}, {"measurement": "normalized growth", "setting": "locus YBL061C, strain skt5, active compounds read low", "value": 0.967}, {"measurement": "normalized growth", "setting": "locus YBR009C, strain hhf1, active compounds read low", "value": 0.986}, {"measurement": "normalized growth", "setting": "locus YBR023C, strain chs3, active compounds read low", "value": 0.969}, {"measurement": "normalized growth", "setting": "locus YBR171W, strain sec66, active compounds read low", "value": 0.961}, {"measurement": "normalized growth", "setting": "locus YBR231C, strain swc5, active compounds read low", "value": 0.965}, {"measurement": "normalized growth", "setting": "locus YBR279W, strain paf1, active compounds read low", "value": 0.959}, {"measurement": "normalized growth", "setting": "locus YCL011C, strain gbp2, active compounds read low", "value": 0.958}, {"measurement": "normalized growth", "setting": "locus YCL016C, strain dcc1, active compounds read low", "value": 0.948}, {"measurement": "normalized growth", "setting": "locus YCL069W, strain vba3, active compounds read low", "value": 0.977}, {"measurement": "normalized growth", "setting": "locus YCR088W, strain abp1, active compounds read low", "value": 0.979}, {"measurement": "normalized growth", "setting": "locus YDL005C, strain med2, active compounds read low", "value": 0.968}, {"measurement": "normalized growth", "setting": "locus YDL040C, strain nat1, active compounds read low", "value": 0.98}, {"measurement": "normalized growth", "setting": "locus YDR001C, strain nth1, active compounds read low", "value": 0.96}, {"measurement": "normalized growth", "setting": "locus YDR069C, strain doa4, active compounds read low", "value": 0.905}, {"measurement": "normalized growth", "setting": "locus YDR137W, strain rgp1, active compounds read low", "value": 1.08}, {"measurement": "normalized growth", "setting": "locus YDR159W, strain sac3, active compounds read low", "value": 0.952}, {"measurement": "normalized growth", "setting": "locus YDR195W, strain ref2", "value": 0.954}, {"measurement": "normalized growth", "setting": "locus YDR297W, strain sur2, active compounds read low", "value": 0.976}, {"measurement": "normalized growth", "setting": "locus YDR334W, strain swr1, active compounds read low", "value": 0.972}, {"measurement": "normalized growth", "setting": "locus YDR335W, strain msn5, active compounds read low", "value": 0.949}, {"measurement": "normalized growth", "setting": "locus YDR392W, strain spt3, active compounds read low", "value": 0.93}, {"measurement": "normalized growth", "setting": "locus YEL003W, strain gim4, active compounds read low", "value": 0.982}, {"measurement": "normalized growth", "setting": "locus YEL037C, strain rad23, active compounds read low", "value": 0.975}, {"measurement": "normalized growth", "setting": "locus YEL061C, strain CIN8 (second series), active compounds read low", "value": 0.967}, {"measurement": "normalized growth", "setting": "locus YER015W, strain faa2, active compounds read low", "value": 0.967}, {"measurement": "normalized growth", "setting": "locus YER016W, strain bim1, active compounds read low", "value": 0.995}, {"measurement": "normalized growth", "setting": "locus YER111C, strain swi4, active compounds read low", "value": 0.954}, {"measurement": "normalized growth", "setting": "locus YER155C, strain BEM2 (second series), active compounds read low", "value": 0.933}, {"measurement": "normalized growth", "setting": "locus YFR010W, strain ubp6, active compounds read low", "value": 0.961}, {"measurement": "normalized growth", "setting": "locus YGL167C, strain pmr1, active compounds read low", "value": 0.969}, {"measurement": "normalized growth", "setting": "locus YGL173C, strain kem1, active compounds read low", "value": 0.972}, {"measurement": "normalized growth", "setting": "locus YGL227W, strain vid30, active compounds read low", "value": 0.941}, {"measurement": "normalized growth", "setting": "locus YGL240W, strain doc1, active compounds read low", "value": 0.998}, {"measurement": "normalized growth", "setting": "locus YGL253W, strain hxk2, active compounds read low", "value": 0.977}, {"measurement": "normalized growth", "setting": "locus YHR013C, strain ard1, active compounds read low", "value": "0.842 (active)"}, {"measurement": "normalized growth", "setting": "locus YHR027C, strain rpn1, active compounds read low", "value": 0.954}, {"measurement": "normalized growth", "setting": "locus YHR030C, strain SLT2, active compounds read low", "value": 0.943}, {"measurement": "normalized growth", "setting": "locus YHR079C, strain IRE1, active compounds read low", "value": 0.97}, {"measurement": "normalized growth", "setting": "locus YHR142W, strain chs7, active compounds read low", "value": 0.951}, {"measurement": "normalized growth", "setting": "locus YJL092W, strain hpr5, active compounds read low", "value": 0.975}, {"measurement": "normalized growth", "setting": "locus YJL095W, strain BCK1 (second series), active compounds read low", "value": 0.973}, {"measurement": "normalized growth", "setting": "locus YJL095W, strain BCK1, active compounds read low", "value": 1.02}, {"measurement": "normalized growth", "setting": "locus YJL115W, strain asf1, active compounds read low", "value": 0.922}, {"measurement": "normalized growth", "setting": "locus YJL129C, strain trk1, active compounds read low", "value": 0.967}, {"measurement": "normalized growth", "setting": "locus YJL154C, strain vps35, active compounds read low", "value": 0.968}, {"measurement": "normalized growth", "setting": "locus YJL164C, strain tpk1, active compounds read low", "value": 0.968}, {"measurement": "normalized growth", "setting": "locus YJL166W, strain qcr8, active compounds read low", "value": 0.98}, {"measurement": "normalized growth", "setting": "locus YJR066W, strain TOR1, active compounds read low", "value": 0.941}, {"measurement": "normalized growth", "setting": "locus YKL160W, strain elf1, active compounds read low", "value": 0.935}, {"measurement": "normalized growth", "setting": "locus YKR026C, strain gcn3, active compounds read low", "value": 0.966}, {"measurement": "normalized growth", "setting": "locus YKR091W, strain srl3, active compounds read low", "value": 0.964}, {"measurement": "normalized growth", "setting": "locus YLL001W, strain dnm1, active compounds read low", "value": 0.987}, {"measurement": "normalized growth", "setting": "locus YLL026W, active compounds read low", "value": 0.982}, {"measurement": "normalized growth", "setting": "locus YLL041C, strain sdh2, active compounds read low", "value": 0.961}, {"measurement": "normalized growth", "setting": "locus YLR027C, strain aat2, active compounds read low", "value": 0.95}, {"measurement": "normalized growth", "setting": "locus YLR113W, strain HOG1, active compounds read low", "value": 1.01}, {"measurement": "normalized growth", "setting": "locus YLR221C, strain rsa3, active compounds read low", "value": 0.997}, {"measurement": "normalized growth", "setting": "locus YLR258W, strain gsy2, active compounds read low", "value": 0.966}, {"measurement": "normalized growth", "setting": "locus YLR262C, strain YPT6 (second series), active compounds read low", "value": 1.01}, {"measurement": "normalized growth", "setting": "locus YLR320W, strain mms22, active compounds read low", "value": 0.98}, {"measurement": "normalized growth", "setting": "locus YLR342W, strain FKS1, active compounds read low", "value": 0.973}, {"measurement": "normalized growth", "setting": "locus YLR357W, strain rsc2, active compounds read low", "value": 0.946}, {"measurement": "normalized growth", "setting": "locus YLR370C, strain arc18, active compounds read low", "value": 0.96}, {"measurement": "normalized growth", "setting": "locus YLR384C, strain iki3, active compounds read low", "value": 0.967}, {"measurement": "normalized growth", "setting": "locus YML120C, strain ndi1, active compounds read low", "value": 0.97}, {"measurement": "normalized growth", "setting": "locus YMR058W, strain fet3, active compounds read low", "value": 0.955}, {"measurement": "normalized growth", "setting": "locus YMR125W, strain sto1, active compounds read low", "value": 0.933}, {"measurement": "normalized growth", "setting": "locus YMR129W, active compounds read low", "value": 0.979}, {"measurement": "normalized growth", "setting": "locus YMR205C, strain PFK2, active compounds read low", "value": 0.958}, {"measurement": "normalized growth", "setting": "locus YMR231W, strain pep5, active compounds read low", "value": 0.979}, {"measurement": "normalized growth", "setting": "locus YNL071W, strain lat1, active compounds read low", "value": 0.958}, {"measurement": "normalized growth", "setting": "locus YNL183C, strain NPR1, active compounds read low", "value": 0.97}, {"measurement": "normalized growth", "setting": "locus YNL209W, strain ssb2, active compounds read low", "value": 0.962}, {"measurement": "normalized growth", "setting": "locus YNL248C, strain rpa49, active compounds read low", "value": 0.955}, {"measurement": "normalized growth", "setting": "locus YNL322C, strain KRE1 (second series), active compounds read low", "value": 0.936}, {"measurement": "normalized growth", "setting": "locus YNR049C, strain mso1, active compounds read low", "value": 0.97}, {"measurement": "normalized growth", "setting": "locus YOR001W, strain rrp6, active compounds read low", "value": 0.948}, {"measurement": "normalized growth", "setting": "locus YOR070C, strain gyp1, active compounds read low", "value": 0.98}, {"measurement": "normalized growth", "setting": "locus YOR080W, strain dia2, active compounds read low", "value": 0.975}, {"measurement": "normalized growth", "setting": "locus YOR083W, strain WHI5, active compounds read low", "value": 0.913}, {"measurement": "normalized growth", "setting": "locus YOR106W, strain vam3, active compounds read low", "value": 0.889}, {"measurement": "normalized growth", "setting": "locus YOR231W, strain MKK1, active compounds read low", "value": 0.969}, {"measurement": "normalized growth", "setting": "locus YOR265W, strain rbl2, active compounds read low", "value": 0.969}, {"measurement": "normalized growth", "setting": "locus YOR270C, strain vph1, active compounds read low", "value": 0.872}, {"measurement": "normalized growth", "setting": "locus YOR290C, strain snf2, active compounds read low", "value": 0.916}, {"measurement": "normalized growth", "setting": "locus YPL051W, strain arl3, active compounds read low", "value": 0.956}, {"measurement": "normalized growth", "setting": "locus YPL078C, strain atp4, active compounds read low", "value": 0.957}, {"measurement": "normalized growth", "setting": "locus YPL106C, strain sse1, active compounds read low", "value": 0.942}, {"measurement": "normalized growth", "setting": "locus YPL240C, strain hsp82, active compounds read low", "value": 0.967}, {"measurement": "normalized growth", "setting": "locus YPL256C, strain CLN2, active compounds read low", "value": 0.963}]}
